Compound activity deposited in PubChem BioAssay by several laboratories.
Only some compounds are listed: those with a hit (about 1.6% of all), similar ones and a draw of the others.
N-glyco inh – blocks N-linked glycosylation in D54 reporter cells; D54 ERlucT glycosylation luciferase reporter, 24 h; percent of 100 nM tunicamycin response; reporter increase, % at 12.5 µM; 0.23% of 360,000 active;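 active = mean luciferase reporter signal, scaled so untreated is 0 and the glycosylation-blocking control 100, at or above a set limit in every replicate; inconclusive = mean reaches the limit but not every replicate does; inactive = mean below the limit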;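 note: luciferase carries N-glycosylation sites so blocking glycosylation raises the light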
ABCB6 inh MLPCN – blocks the human ABCB6 transporter; K562-ABCB6 porphyrin accumulation, flow cytometry, 1 h; hits give low values; fluorescence ratio to DMSO, % at 10 µM; 0.19% of 360,000 active;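 active = fluorescence ratio to DMSO below 75%, the collection mean minus 3 SD; inconclusive = too few cells collected in the well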;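 note: signal is porphyrin accumulated inside mitochondria; lower ratio means ABCB6 inhibition with less porphyrin fluorescence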
Target sequence (Q9NP58 whole entry, looked up): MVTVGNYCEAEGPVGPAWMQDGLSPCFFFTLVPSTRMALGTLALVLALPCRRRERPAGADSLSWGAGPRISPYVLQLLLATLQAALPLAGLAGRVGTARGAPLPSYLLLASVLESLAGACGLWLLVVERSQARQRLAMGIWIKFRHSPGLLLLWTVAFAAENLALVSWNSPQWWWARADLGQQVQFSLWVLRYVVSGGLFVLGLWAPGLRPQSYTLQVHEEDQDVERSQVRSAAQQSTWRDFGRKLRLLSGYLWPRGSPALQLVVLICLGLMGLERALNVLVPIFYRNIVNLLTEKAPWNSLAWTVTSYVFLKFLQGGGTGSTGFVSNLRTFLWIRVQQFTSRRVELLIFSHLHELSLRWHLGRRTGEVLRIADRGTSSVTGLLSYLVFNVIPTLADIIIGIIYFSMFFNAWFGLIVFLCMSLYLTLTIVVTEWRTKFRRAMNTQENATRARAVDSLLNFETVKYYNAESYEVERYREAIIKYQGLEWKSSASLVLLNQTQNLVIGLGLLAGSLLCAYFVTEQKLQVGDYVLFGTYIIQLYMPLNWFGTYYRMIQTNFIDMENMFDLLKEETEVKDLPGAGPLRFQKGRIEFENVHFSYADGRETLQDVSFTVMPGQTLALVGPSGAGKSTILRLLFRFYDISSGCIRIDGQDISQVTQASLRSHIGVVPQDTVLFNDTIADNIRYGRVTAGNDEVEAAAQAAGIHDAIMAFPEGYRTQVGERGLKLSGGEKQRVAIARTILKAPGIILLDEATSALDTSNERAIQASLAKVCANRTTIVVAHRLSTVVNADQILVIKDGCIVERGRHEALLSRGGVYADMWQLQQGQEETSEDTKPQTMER
RAD54 inh – inhibitors of human RAD54 branch migration; RAD54 Holliday junction branch migration, FAM/BHQ fluorescence; AID 602329; inhibition, % at 10.4 µM; 0.14% of 360,000 active; Q92698;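 active = mean normalized replicate activity at least 40 and at least half of replicates scoring 40 or more; inconclusive = only one of the two criteria met; inactive = mean below 40 and under half of replicates reaching 40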;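 note: inhibitors cause a drop in the FAM fluorescence signal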
Myeloid diff MLP – myeloid differentiation induction; ER-HoxA9 myeloid progenitors, lysozyme-GFP differentiation, flow cytometry; calls only at 10 µM; 1% of 360,000 active; AID 624256;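 active = normalized GFP-positive differentiation at or above the plate's own cutoff, the solvent-only control mean plus 3 SD; inconclusive = no clear call, values can overlap the other calls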;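 note: cells exposed to compound for four days before flow analysis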
Vif inh – inhibitors of HIV Vif; HEK293T cells, Vif self-association by quenched fluorescence, imaging, 24 h; inhibition, % at 7.49 µM; 0.35% of 340,000 active; AID 602346; in the data active = inhibition above about 50%, passing the limit was not always enough; inconclusive = no clear call, values can overlap the other calls; inactive = below about 31%
Of the large screens only hits and unclear results are named; the others gave an inactive call.

Cn1c(C(=O)NCCCN2CCCCCC2)cc2c(=O)n(C)c3ccccc3c21	Myeloid diff MLP inconclusive
CN1C(=O)C(C)(C)c2cc(S(=O)(=O)N3CCN(c4cccc(Cl)c4)CC3)ccc21	Myeloid diff MLP active
CNc1ccc(C(=O)c2ccccc2C(=O)O)cc1[N+](=O)[O-]	none (no result: RAD54 inh)
COc1ccc(N2C(=O)/C(=C/c3ccc([N+](=O)[O-])cc3)C=C2c2ccccc2)cc1	Myeloid diff MLP active
N#C/C(=C/c1ccc(N2CCCCC2)o1)C(=O)Nc1ccc(Cl)cc1	Myeloid diff MLP active (no result: Vif inh)
O=C(Nc1cccc(NC(=O)c2cc([N+](=O)[O-])ccc2Cl)n1)c1cc([N+](=O)[O-])ccc1Cl	Vif inh 58.3 (no result: RAD54 inh)
COCC(=O)Nc1ccc2c(c1)OC[C@H](C)N(C(=O)c1ccccc1)C[C@@H](C)[C@@H](OC)CN(C)C2=O	none (no result: N-glyco inh, ABCB6 inh MLPCN, Myeloid diff MLP, Vif inh)
O=C(Oc1ccc2ccccc2c1)c1cncc(Br)c1	none (no result: RAD54 inh)
COc1ccc(-c2cc(C(=O)N3CCN(c4ccccn4)CC3)c3ccccc3n2)cc1	Myeloid diff MLP active
O=C(OCc1ccccc1)N1CCC2CC1c1ccc(Cl)cc12 (stereo unspecified)	Myeloid diff MLP active (no result: Vif inh)
C[C@H](CO)N1C[C@H](C)[C@@H](CN(C)S(C)(=O)=O)Oc2ncc(C#CC3CCCC3)cc2C1=O	none (no result: N-glyco inh, ABCB6 inh MLPCN, Myeloid diff MLP, Vif inh)
CCCc1nc2ccccc2c(NC(=O)CN(CC)CC)c1CC	none (no result: RAD54 inh)
C[C@@]12C(=O)Nc3cc(F)ccc3C(=O)N1[C@H]1c3ccccc3OC[C@@H]1[C@@H]2c1ccccc1	N-glyco inh 26
CC1=CC(C)(C)n2c(O)c(N=NC(N)=S)c3c(C)c(C)cc1c32	none
Brc1ccc(-c2nc(N/N=C/c3cccnc3)c3ccccc3n2)cc1	Myeloid diff MLP active (no result: RAD54 inh)
C/C(=N\Nc1ccccc1Cl)c1ccc(-n2ccnc2)cc1	Myeloid diff MLP active
Cc1cccc([C@@H]2[C@@H]3C(=O)N(Cc4ccccc4)C(=O)[C@@H]3[C@]3(Cc4ccccc4)C(=O)N(c4cccc(F)c4)C(=O)N23)c1	N-glyco inh 34 (no result: Vif inh)
CCCNC(=O)[C@@H]1[C@@H](CO)[C@@H]2Cn3c(ccc(-c4ccc(F)cc4)c3=O)[C@H]1N2CC	none (no result: N-glyco inh, ABCB6 inh MLPCN, Myeloid diff MLP, Vif inh)
COc1c(Br)cc(Br)cc1/C=C1/C(=O)N=C(N)N1C	Vif inh 96
c1ccc(C[C@H]2CN=C(Nc3ccccc3)N2CC2CCCCC2)cc1	Myeloid diff MLP active
C[C@H](O)C#Cc1ccc2c(c1)O[C@@H](CN(C)Cc1ccncc1)[C@H](C)CN([C@@H](C)CO)S2(=O)=O	none (no result: N-glyco inh, ABCB6 inh MLPCN, Myeloid diff MLP, Vif inh)
CN(C)C1=NC[C@H](Cc2ccccc2)N1CC1CCCCC1	none
O=C(O)c1cn(-c2ccc(F)cc2)c2cc(Cl)c(F)cc2c1=O	none (no result: Myeloid diff MLP)
COc1ccc(S(=O)(=O)N(C)C[C@H]2OCCCC[C@H](C)Oc3ccc(NS(=O)(=O)c4cccs4)cc3C(=O)N([C@H](C)CO)C[C@@H]2C)cc1	none (no result: N-glyco inh, ABCB6 inh MLPCN, Myeloid diff MLP, Vif inh)
CO[C@@H]1CN(C)C(=O)c2cc(NC(=O)NC(C)C)ccc2OC[C@@H](C)N(Cc2ccc(-c3ccccn3)cc2)C[C@@H]1C	none (no result: N-glyco inh, ABCB6 inh MLPCN, Myeloid diff MLP, Vif inh)
O=C(c1ccoc1)N1CCC2(CC1)Oc1ccc(F)cc1C(=O)C21CC(c2ccc(Cl)cc2)=NO1 (stereo unspecified)	Myeloid diff MLP active
Cc1ccc(C(=O)c2ccc(C)cc2)cc1	none
CC(=O)C1=C(C)OC(N)=C(C#N)C1c1cc([N+](=O)[O-])ccc1Cl (stereo unspecified)	N-glyco inh 29.5, Myeloid diff MLP inconclusive (no result: RAD54 inh)
COc1ccc(CN(C)C[C@H]2OCCCC[C@H](C)Oc3ccc(NC(=O)Nc4ccccc4)cc3C(=O)N([C@H](C)CO)C[C@H]2C)cc1	none (no result: N-glyco inh, ABCB6 inh MLPCN, Myeloid diff MLP, Vif inh)
CCN(CC)c1ccc(/C=C/c2cc(-c3ccccc3)c3ccccc3n2)cc1	Myeloid diff MLP active (no result: Vif inh)
CCCc1nnc(NC(=O)c2cc3ccccc3o2)s1	Myeloid diff MLP active
CCOC(=O)C1=C(CSc2nc(-c3ccccc3)ccc2C#N)OC(N)=C(C#N)C1c1ccccc1 (stereo unspecified)	Myeloid diff MLP active
N#Cc1c(N)n(CCNC(=O)c2cccs2)c2nc3ccccc3nc12	Myeloid diff MLP active
Cc1cc2c(SCC(=O)N3CCN(c4ccccc4)CC3)ncnc2s1	none (no result: RAD54 inh)
C[C@@H]1CN([C@@H](C)CO)C(=O)c2cc(NC(=O)C3CCCCC3)ccc2O[C@H]1CN(C)Cc1ccc(-c2ccccc2)cc1	none (no result: N-glyco inh, ABCB6 inh MLPCN, Myeloid diff MLP, Vif inh)
O=C(Cc1ccncc1)NCC[C@H]1CC[C@H](NC(=O)C2CCOCC2)[C@@H](CO)O1	none (no result: N-glyco inh, ABCB6 inh MLPCN, Myeloid diff MLP, Vif inh)
O=C(N/N=C/c1ccc([N+](=O)[O-])s1)c1cccc(Br)c1	Myeloid diff MLP active (no result: N-glyco inh, Vif inh)
CN(C)Cc1cn(CC[C@H]2CC[C@@H](NS(=O)(=O)c3ccccc3)[C@@H](CO)O2)nn1	none (no result: N-glyco inh, ABCB6 inh MLPCN, Myeloid diff MLP, Vif inh)
O=C(COc1ccc(S(=O)(=O)N2CCCCC2)cc1Cl)N1CCCC1	Myeloid diff MLP active
CC(C)N1C(=O)S/C(=C\c2ccc(-c3ccc(Cl)c(C(=O)O)c3)o2)C1=O	none
COc1ccc(NC(=O)CC(C)NCCCN2CCCC2=O)cc1 (stereo unspecified)	Myeloid diff MLP active
COc1cccc(OCCOCCN(C)CCO)c1	Myeloid diff MLP active
CN1CCC(N(C)C(=O)c2cc(-c3ccccc3Cl)nc3ccccc23)CC1	Myeloid diff MLP active
CC(=O)N(C)C[C@H]1Oc2cc(/C=C/c3ccccc3)ccc2S(=O)(=O)N([C@@H](C)CO)C[C@@H]1C	none (no result: N-glyco inh, ABCB6 inh MLPCN, Myeloid diff MLP, Vif inh)
CC(C)c1ccc(NC(=O)c2ccc(NS(C)(=O)=O)cc2)cc1	Myeloid diff MLP active
CO[C@H]1CN(C)C(=O)c2ccc(NC(=O)NC(C)C)cc2OC[C@@H](C)N(C(=O)CC2CC2)C[C@@H]1C	none (no result: N-glyco inh, ABCB6 inh MLPCN, Myeloid diff MLP, Vif inh)
O=C(Nc1c2ccccc2nc2ccccc12)C(Cl)(Cl)Cl	N-glyco inh 93.0, RAD54 inh 82.9
O=C(C[C@H]1C[C@@H]2c3cc(NC(=O)CC4CC4)ccc3O[C@@H]2[C@H](CO)O1)NCc1cccc(F)c1	none (no result: N-glyco inh, ABCB6 inh MLPCN, Myeloid diff MLP, Vif inh)
COc1cc(CC(=O)OCC(=O)Nc2ccc(N3CCOCC3)cc2)cc(OC)c1OC	none
C(=Cc1c[nH]c2ccccc12)c1ccc2ccccc2n1	Myeloid diff MLP active (no result: Vif inh)
CCc1ccc2nc(SCC(=O)N3CC(=O)Nc4ccccc43)c(C#N)cc2c1	Myeloid diff MLP active (no result: Vif inh)
O=C(Cc1ccccc1)Nc1ccc2c(c1)C(=O)N(CC1CCCO1)C2=O (stereo unspecified)	Vif inh 50 (no result: RAD54 inh)
CCOC(=O)C1=C(CSc2nc3c(cc2C#N)CCC3)OC(N)=C(C#N)C1c1ccccc1 (stereo unspecified)	none
COc1cccc(C(=O)NC2CC3CCCC(C2)N3CC(=O)Nc2ccccc2C(F)(F)F)c1 (stereo unspecified)	none
N#C/C(=C\c1ccc(Cl)cc1)c1nc(-c2ccco2)cs1	Myeloid diff MLP active (no result: RAD54 inh)
CN(C)c1ccc(-c2ccnc3c2CC(C)(C(=O)Nc2ccc(Cl)cc2)O3)cc1 (stereo unspecified)	none (no result: Vif inh)
CN1C[C@@H]2[C@H](c3ccccc31)[C@H](CO)N2C(=O)Nc1ccccc1	none (no result: N-glyco inh, ABCB6 inh MLPCN, Myeloid diff MLP, Vif inh)
O=C(Nc1c(Cl)ccc2nsnc12)c1ccc(Br)o1	none (no result: RAD54 inh)
O=C(Cn1cc(C(=O)C(=O)N2CCOCC2)c2ccccc21)Nc1cccc(C(F)(F)F)c1	Vif inh 70
